In PubChem BioAssay (NCATS):
Several values for one entry are separate records, joined by “and”; a condition that tells them apart may be missing. Equal entries are not always repeated. Inconclusive results are not listed. Activity calls are given as the source filed them. The call rests on the fitted dose curve; in most records, active means well fitted inhibition curve with a large enough effect; inconclusive means small, poorly fitted or top-dose-only effect; inactive means flat fitted curve, though single readings scatter.

Assays:
[1] = qHTS profiling for inhibitors of Plasmodium falciparum proliferation (AID 504749);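 on activity, negative = inhibition: 0% = DMSO vehicle and full inhibition = artemisinin control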; on all read-outs here: nearly all actives have a fitted effect of over 60% in size; conditions: P. falciparum in erythrocytes, SYBR Green DNA, 72 h; for activity, negative = inhibition: at 28.7 µM (top of the series)
Method in brief: (§1)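 P. falciparum-infected erythrocytes (0.3% parasitemia, 2.5% hematocrit final) were exposed to compounds for 72 h at 37 C in 5% CO2, then lysed with SYBR Green buffer overnight at room temperature; parasite DNA fluorescence was normalized to artemisinin and DMSO controls.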

7G8 = assay: as above; conditions: P. falciparum in erythrocytes, SYBR Green DNA, 72 h; series mostly up to 28.7 µM
Method in brief: as §1

AA1029 = assay: as above; conditions: P. falciparum in erythrocytes, SYBR Green DNA, 72 h; series mostly up to 28.7 µM
Method in brief: as §1

AS120 = assay: as above; conditions: P. falciparum in erythrocytes, SYBR Green DNA, 72 h; series mostly up to 28.7 µM
Method in brief: as §1

ATS189 = assay: as above; conditions: P. falciparum in erythrocytes, SYBR Green DNA, 72 h; series mostly up to 28.7 µM
Method in brief: as §1

ATS95 = assay: as above; conditions: P. falciparum in erythrocytes, SYBR Green DNA, 72 h; series mostly up to 28.7 µM
Method in brief: as §1

C2A = assay: as above; conditions: P. falciparum in erythrocytes, SYBR Green DNA, 72 h; series mostly up to 28.7 µM
Method in brief: as §1

CP185 = assay: as above; conditions: P. falciparum in erythrocytes, SYBR Green DNA, 72 h; series mostly up to 28.7 µM
Method in brief: as §1

CP191 = assay: as above; conditions: P. falciparum in erythrocytes, SYBR Green DNA, 72 h; series mostly up to 28.7 µM
Method in brief: as §1

CP192 = assay: as above; conditions: P. falciparum in erythrocytes, SYBR Green DNA, 72 h; series mostly up to 28.7 µM
Method in brief: as §1

CP194 = assay: as above; conditions: P. falciparum in erythrocytes, SYBR Green DNA, 72 h; series mostly up to 28.7 µM
Method in brief: as §1

CP201 = assay: as above; conditions: P. falciparum in erythrocytes, SYBR Green DNA, 72 h; series mostly up to 28.7 µM
Method in brief: as §1

CP203 = assay: as above; conditions: P. falciparum in erythrocytes, SYBR Green DNA, 72 h; series mostly up to 28.7 µM
Method in brief: as §1

CP211 = assay: as above; conditions: P. falciparum in erythrocytes, SYBR Green DNA, 72 h; series mostly up to 28.7 µM
Method in brief: as §1

CP215 = assay: as above; conditions: P. falciparum in erythrocytes, SYBR Green DNA, 72 h; series mostly up to 28.7 µM
Method in brief: as §1

CP217 = assay: as above; conditions: P. falciparum in erythrocytes, SYBR Green DNA, 72 h; series mostly up to 28.7 µM
Method in brief: as §1

CP237 = assay: as above; conditions: P. falciparum in erythrocytes, SYBR Green DNA, 72 h; series mostly up to 28.7 µM
Method in brief: as §1

CP238 = assay: as above; conditions: P. falciparum in erythrocytes, SYBR Green DNA, 72 h; series mostly up to 28.7 µM
Method in brief: as §1

CP247 = assay: as above; conditions: P. falciparum in erythrocytes, SYBR Green DNA, 72 h; series mostly up to 28.7 µM
Method in brief: as §1

3D7 = assay: as above; conditions: P. falciparum in erythrocytes, SYBR Green DNA, 72 h; series mostly up to 28.7 µM
Method in brief: as §1
Potency means the concentration at half of the fitted maximal effect.

COC(=O)C1=C(C)NC(C)=C(C(=O)OCCN2CCN(C(c3ccccc3)c3ccccc3)CC2)C1c1cccc([N+](=O)[O-])c1 (stereo not drawn)
active: Potency ([1]; parasite line A) 3160 nM | Potency ([1]; parasite line B) 3980 nM | Potency (7G8) 1410 nM | Potency (AA1029) 2240 nM | Potency (AS120) 2000 nM | Potency (ATS189) 1580 nM | Potency (ATS95) 2510 nM | Potency (C2A) 3550 nM | Potency (CP185) 4470 nM | Potency (CP191) 3160 nM | Potency (CP192) 4780 nM | Potency (CP194) 5360 nM | Potency (CP201) 7570 nM | Potency (CP203) 3790 nM | Potency (CP211) 3790 nM | Potency (CP215) 3380 nM | Potency (CP217) 3160 nM | Potency (CP237) 3160 nM | Potency (CP238) 2510 nM | Potency (CP247) 3980 nM

COc1c(N2C[C@@H]3CCCN[C@H]3C2)c(F)cc2c(=O)c(C(=O)O)cn(C3CC3)c12
inactive: activity, negative = inhibition ([1]; parasite line A) -20.4% | activity, negative = inhibition ([1]; parasite line B) -3.01% | Potency (3D7) | Potency (AA1029) | Potency (AS120) | Potency (ATS189) | Potency (ATS95) | Potency (C2A) | Potency (CP185) | Potency (CP191) | Potency (CP192) | Potency (CP194) | Potency (CP201) | Potency (CP203) | Potency (CP211) | Potency (CP215) | Potency (CP217) | Potency (CP238) | Potency (CP247)

CC=CC1=C(C(=O)O)N2C(=O)[C@H](NC(=O)[C@H](N)c3ccc(O)cc3)[C@@H]2SC1
inactive: activity, negative = inhibition ([1]; parasite line A) -3.61% | activity, negative = inhibition ([1]; parasite line B) -5.72% | Potency (3D7) | Potency (7G8) | Potency (AA1029) | Potency (AS120) | Potency (ATS189) | Potency (ATS95) | Potency (C2A) | Potency (CP185) | Potency (CP191) | Potency (CP192) | Potency (CP194) | Potency (CP201) | Potency (CP203) | Potency (CP211) | Potency (CP215) | Potency (CP217) | Potency (CP237) | Potency (CP238) | Potency (CP247)

CN1c2cc(O)c(N=NC(N)=O)cc2CC1S(=O)(=O)O (stereo not drawn)
inactive: activity, negative = inhibition ([1]; parasite line A) -0.188% | activity, negative = inhibition ([1]; parasite line B) 7.8% | Potency (3D7) | Potency (7G8) | Potency (AA1029) | Potency (AS120) | Potency (ATS189) | Potency (ATS95) | Potency (C2A) | Potency (CP185) | Potency (CP191) | Potency (CP192) | Potency (CP194) | Potency (CP201) | Potency (CP203) | Potency (CP211) | Potency (CP215) | Potency (CP217) | Potency (CP237) | Potency (CP238) | Potency (CP247)

CC(C)(C)NC(=O)[C@H]1CN(Cc2cccnc2)CCN1C[C@@H](O)C[C@@H](Cc1ccccc1)C(=O)N[C@H]1c2ccccc2C[C@H]1O
active: Potency (C2A) 10000 nM | Potency (CP191) 8910 nM | Potency (CP192) 10700 nM | Potency (CP194) 15100 nM | Potency (CP201) 16900 nM | Potency (CP215) 15100 nM | Potency (CP217) 11200 nM | Potency (CP237) 8910 nM | Potency (CP247) 11200 nM

CCC1=C[C@@H]2CN(C1)Cc1c([nH]c3ccccc13)[C@@](C(=O)OC)(c1cc3c(cc1OC)N(C)[C@@H]1[C@@](O)(C(=O)OC)[C@H](OC(C)=O)[C@]4(CC)C=CCN5CC[C@]31[C@@H]54)C2
active: Potency ([1]; parasite line A) 3160 nM | Potency ([1]; parasite line B) 5010 nM | Potency (3D7) 3160 nM | Potency (7G8) 2240 nM | Potency (AA1029) 1580 nM | Potency (AS120) 1410 nM | Potency (ATS189) 1780 nM | Potency (ATS95) 2000 nM | Potency (C2A) 1260 nM | Potency (CP185) 3160 nM | Potency (CP191) 3980 nM | Potency (CP192) 4260 nM | Potency (CP194) 3380 nM | Potency (CP201) 4780 nM | Potency (CP203) 3010 nM | Potency (CP211) 3380 nM | Potency (CP215) 2130 nM | Potency (CP217) 2510 nM | Potency (CP237) 3980 nM | Potency (CP238) 2820 nM | Potency (CP247) 3550 nM

Nc1ccn([C@@H]2CS[C@H](CO)O2)c(=O)n1
inactive: activity, negative = inhibition ([1]; parasite line A) 3.35% and 3.28% | activity, negative = inhibition ([1]; parasite line B) 12% and -4.61% | Potency (3D7) | Potency (7G8) | Potency (AA1029) | Potency (AS120) | Potency (ATS189) | Potency (ATS95) | Potency (C2A) | Potency (CP185) | Potency (CP191) | Potency (CP192) | Potency (CP194) | Potency (CP201) | Potency (CP203) | Potency (CP211) | Potency (CP215) | Potency (CP217) | Potency (CP237) | Potency (CP238) | Potency (CP247)

COC(=O)C[C@](O)(CCCC(C)(C)O)C(=O)O[C@@H]1C(OC)=C[C@]23CCCN2CCc2cc4c(cc2[C@H]13)OCO4
active: Potency ([1]; parasite line A) 25.1 nM | Potency ([1]; parasite line B) 25.1 nM | Potency (3D7) 25.1 nM | Potency (7G8) 11.2 nM | Potency (AA1029) 25.1 nM | Potency (AS120) 15.8 nM | Potency (ATS189) 31.6 nM | Potency (ATS95) 28.2 nM | Potency (C2A) 22.4 nM | Potency (CP185) 35.5 nM | Potency (CP191) 28.2 nM | Potency (CP192) 26.9 nM | Potency (CP194) 37.9 nM | Potency (CP201) 42.6 nM | Potency (CP203) 33.8 nM | Potency (CP211) 30.1 nM | Potency (CP215) 33.8 nM | Potency (CP217) 31.6 nM | Potency (CP237) 15.8 nM | Potency (CP238) 28.2 nM | Potency (CP247) 17.8 nM
